Laboratory results published in the supplement of paper PMC9334596.
Where “and” joins values, the source holds several entries; their conditions need not be identical. Equal values may be shown once. Over roughly 5,300 compounds, “PER2::LUC luminescence relative to vehicle control” has its median near 0.96; the highest 2% begin near 1.3. This excerpt belongs to a sample that is enriched for the highest values.

Test system: mPer2Luc MEF
Test: PER2::LUC luminescence relative to vehicle control (fold of vehicle); higher = higher PER2::LUC reporter signal
Conditions: 10 µM
Outline: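 Each value gives PER2::LUC luminescence as fold of vehicle control, measured with the ONE-Glo luciferase assay system in mouse embryonic fibroblasts carrying the mPer2Luc reporter. Cells grown in DMEM with 10% FBS at 37 °C and 5% CO2 were seeded at ~3000 per well in 384-well plates. Library compounds were added at 10 μM 48 h later, and readings were taken 24 h and 30 h after treatment.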

SMILES | PER2::LUC luminescence (time after treatment 24 h) | PER2::LUC luminescence (time after treatment 30 h)
CC(C)Cc1ccc(C(C)C(=O)O)cc1 (racemic) | 1.12 | 0.938
Nc1ccc(/N=N/c2ccccc2)c(N)n1 | 1.76 | 1.7
Nn1cc(Br)c(=O)[nH]c1=O | 0.972 | 0.954
CC(C)[C@H](NC(=O)CCCCCN1C(=O)C=CC1=O)C(=O)N[C@@H](CCCNC(N)=O)C(=O)Nc1ccc(COC(=O)Oc2ccc([N+](=O)[O-])cc2)cc1 | 0.958 | 1.07
CC(=O)Nc1ccc(O)cc1 | 0.846 | 0.81
C/C(O)=C(\C#N)C(=O)Nc1ccc(C(F)(F)F)cc1 | 1.32 and 1.08 | 1.56 and 1.07
OC[C@H]1O[C@H](O[C@H]2C(O)[C@@H](O)[C@@H](OC[C@H]3O[C@@H]4O[C@H]5[C@H](O)[C@@H](O)[C@@H](O[C@H]6[C@H](O)[C@@H](O)[C@@H](O[C@H]7[C@H](O)[C@@H](O)[C@@H](O[C@H]8[C@H](O)[C@@H](O)[C@@H](O[C@H]9[C@H](O)[C@@H](O)[C@@H](O[C@H]%10[C@H](O)[C@@H](O)[C@@H](O[C@H]3[C@H](O)[C@H]4O)O[C@@H]%10CO)O[C@@H]9CO)O[C@@H]8CO)O[C@@H]7CO)O[C@@H]6CO)O[C@@H]5CO)O[C@@H]2CO)[C@H](O)[C@@H](O)[C@@H]1O (stereo not given in full) | 1.08 | 1.06
N[C@H](CC(=O)O)C(=O)O | 1.09 | 1.08
C[C@@H]1O[C@@H](O[C@@H]2[C@@H](O)[C@H](O)[C@@H](CO)O[C@H]2c2c(O)cc(O)c3c(=O)cc(-c4ccc(O)cc4)oc23)[C@H](O)[C@H](O)[C@H]1O | 1.04 | 0.979
COc1cc(C)c(/C=C/C(C)=C/C=C/C(C)=C/C(=O)O)c(C)c1C | 1.82 | 2.04
CCOc1ccc(C(=O)c2ccc(OC)c(O)c2O)cc1 | 0.983 | 0.916
CCN(CC)CCNC(=O)c1ccc(N)cc1 | 1.11 | 1.27
O=C1C[C@@H](c2ccc(O)cc2)Oc2cc(O)cc(O)c21 | 1.46 | 1.25
CO[C@@H]1[C@@H](O[C@@H]2O[C@H](C)[C@@H](O[C@H]3C[C@@](C)(O)[C@@H](OC(=O)CC(C)C)[C@H](C)O3)[C@H](N(C)C)[C@H]2O)[C@@H](CC=O)C[C@@H](C)[C@@H](O)/C=C/C=C/C[C@@H](C)OC(=O)C[C@H]1O | 0.929 | 1.07
CC(=O)Oc1ccccc1C(=O)Nc1ncc([N+](=O)[O-])s1 | 0.826 | 1.16
O=c1cc(-c2ccccc2)oc2cc(O)c(O)cc12 | 1.41 | 1.47
FC(F)(F)c1ccc(Nc2nc(-c3c(C(F)(F)F)nc4ccccn34)cs2)cc1 | 0.269 | 0.305
CCCC(=O)NCCc1c(I)[nH]c2ccc(OC)cc12 | 0.668 | 0.814
CC(C)(C)[Si](C)(C)Oc1ccc2oc(=O)c3c(c2c1)CCCN3 | 1.14 | 1.15
CC1(C)CC(NC(=O)C(=O)Nc2ccc(Br)cc2)CC(C)(C)N1 | 0.875 | 0.928
c1cc(NC2CCNCC2)nc(-c2cnc3ccccn23)c1 | 0.506 | 0.487
N[C@@H](C(=O)N[C@@H]1C(=O)N2C(C(=O)O)=C(CSc3cn[nH]n3)CS[C@H]12)c1ccc(O)cc1 | 1 | 0.912
COc1cc2ncnc(Nc3cccc(Cl)c3)c2cc1OC | 0.991 and 0.715 | 0.978 and 0.705
COc1ccc2[nH]c([S+]([O-])Cc3ncc(C)c(OC)c3C)nc2n1 (stereo not given) | 0.776 | 1.01
CCC(=O)O[C@]1(C(=O)CCl)[C@@H](C)C[C@H]2[C@@H]3CCC4=CC(=O)C=C[C@]4(C)[C@@]3(F)[C@@H](O)C[C@@]21C | 0.711 | 1.08

SMILES | PER2::LUC luminescence (time after treatment 24 h) | PER2::LUC luminescence (time after treatment 30 h)
O=C1/C(=C/c2cc(Br)c(O)c(Br)c2)COC/C1=C\c1cc(Br)c(O)c(Br)c1 | 0.259 | 0.258
CC1(C)S[C@@H]2[C@H](NC(=O)COc3ccccc3)C(=O)N2[C@H]1C(=O)O | 1.09 | 1.56
CCN1CCC[C@H]1CNC(=O)c1c(OC)ccc(Br)c1OC | 1.03 | 0.993
Nc1nc(Nc2ccc3c(c2)CCC(N2CCCC2)CC3)nn1-c1cc2c(nn1)-c1ccccc1CCC2 (stereo not given) | 0.438 | 0.375
NCC(O)CC(=O)O (stereo not given) | 1.23 and 1.06 | 1.56 and 0.991
COCCOC(=O)C1=C(C)NC(C)=C(C(=O)OC(C)C)C1c1cccc([N+](=O)[O-])c1 (stereo not given) | 1.13 | 1.17
O=C1C[C@@H](c2ccccc2)Oc2cc(O)cc(O)c21 | 1.07 | 1.08
O=C(O)/C=C/C=C/c1ccc2c(c1)OCO2 | 1.07 | 1.03
O=c1c(-c2ccc(O)cc2)coc2cc(O[C@@H]3O[C@H](CO)[C@@H](O)[C@H](O)[C@H]3O)cc(O)c12 | 1.3 | 1.32
Cn1nnc(-c2ccc(-c3ccc(N4C[C@@H](CO)OC4=O)cc3F)cn2)n1 | 1.01 | 1.09
O=[N+]([O-])c1cc(C(F)(F)F)cc([N+](=O)[O-])c1NNC(=S)Nc1ccc(F)cc1 | 0.67 | 0.671
Clc1ccc(COC(Cn2ccnc2)c2ccc(Cl)cc2Cl)cc1 (stereo not given) | 1.26 and 1.03 | 1.35 and 1.25
CCN(CC)CCOC(=O)c1ccc(N)cc1 | 1.07 and 0.897 | 1.58 and 0.928
CCOc1ccc2nc(S(N)(=O)=O)sc2c1 | 1.19 | 1.28
Cc1cc(Nc2ccc(NC(=O)c3ccc(Nc4ccnc5ccccc45)cc3)cc2)nc(N)n1 | 0.945 | 1
CC(C)(C)c1nc2c3cc[nH]c(=O)c3c3cc(F)ccc3c2[nH]1 | 0.802 | 0.906
C[n+]1cc(NC(=O)c2cccc(C(=O)Nc3cc4ccccc4[n+](C)c3)n2)cc2ccccc21 | 0.697 | 0.604
Nc1nc2ccc(OC(F)(F)F)cc2s1 | 1.26 and 0.999 | 1.5 and 1.06
O=c1c(O)c(-c2ccccc2)oc2ccccc12 | 1.08 | 1.05
C[C@@H](O)[C@H]1C(=O)N2C(C(=O)O)=C(SC3CN(C4=NCCS4)C3)[C@H](C)[C@H]12 | 1.03 | 1.01
CN1c2ccccc2C(=O)N2CCc3c([nH]c4ccccc34)C21 (stereo in doubt) | 0.589 | 0.628
CC(=O)CCCCn1cnc2c1c(=O)n(C)c(=O)n2C | 0.931 | 0.944
CC(=O)NN(Cc1ccc(N)cc1)c1ncnc2c1ncn2[C@@H]1O[C@H](CO)[C@@H](O)[C@H]1O | 1.03 | 0.913
O=c1cc(-c2ccc(O)cc2)oc2cc(O)c([C@@H]3O[C@H](CO)[C@@H](O)[C@H](O)[C@H]3O)c(O)c12 | 0.972 | 0.983
O=C1NC(=O)/C(=C/c2ccc3c(c2)OC(F)(F)O3)S1 | 1.31 and 1.12 | 1.42 and 1.06
